# Test results published in the supplement of paper PMC6555819.
# Experiments:
# Experiment in all cases: PBM binding z-score (relative to random genomic background probes); higher = stronger binding; sequences stand for … in GC…GCGATTGACAGCGTAGAATGAAGG
# [1] = tested on: FXR:RXRa (NR concentration 270 nM, RXRa partner concentration 90 nM)
# In short: (§1)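 The probes on custom Agilent 4×180K protein-binding microarrays were double-stranded, with 34-nt variable regions bearing direct-repeat seeds, single-nucleotide variants, half-site ablations and random human genomic background sequences. Incubation lasted 1 h with ligand-free nuclear receptor dimers in PBS pH 7.4, 2% milk, 0.02% Triton X-100, 1 mM DTT, 0.2 mg/mL BSA and 0.4 mg/ml salmon testes DNA. Antibodies against each partner (one per run) detected bound dimers, and fluorescence scans were regression-normalized. Binding z-scores take the random background probes as reference.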
# [2] = tested on: LXRa:RXRa (NR concentration 270 nM, RXRa partner concentration 90 nM)
# In short: as §1
# [3] = tested on: LXRa homodimer (NR concentration 270 nM)
# In short: as §1
# [4] = tested on: LXRb:RXRa (NR concentration 270 nM, RXRa partner concentration 90 nM)
# In short: as §1
# [5] = tested on: LXRb homodimer (NR concentration 270 nM)
# In short: as §1
# [6] = tested on: PPARa:RXRa (NR concentration 270 nM, RXRa partner concentration 90 nM)
# In short: as §1
# [7] = tested on: PPARg:RXRa (NR concentration 180 nM, RXRa partner concentration 90 nM)
# In short: as §1
# [8] = tested on: PPARg:RXRa 270nM:90nM, anti-RXR (NR concentration 270 nM, RXRa partner concentration 90 nM)
# In short: as §1
# [9] = tested on: PPARg:RXRa 30nM:10nM, anti-RXR (NR concentration 30 nM, RXRa partner concentration 10 nM)
# In short: as §1
# [10] = tested on: PPARg:RXRa 90nM:30nM, anti-RXR (NR concentration 90 nM, RXRa partner concentration 30 nM)
# In short: as §1
# [11] = tested on: PPARg:RXRa DBDmut IVT, anti-RXR (DBD mutation: RXRa K156A/R161A, NR concentration 270 nM, RXRa partner concentration 90 nM)
# In short: as §1
# [12] = tested on: PPARg:RXRa IVT, anti-PPARg (NR concentration 270 nM, RXRa partner concentration 90 nM)
# In short: as §1
# [13] = tested on: PPARg DBDmut:RXRa IVT, anti-PPARg (DBD mutation: PPARg1 K132A/R137A, NR concentration 270 nM, RXRa partner concentration 90 nM)
# In short: as §1
# [14] = tested on: PPARg DBDmut IVT, anti-PPARg (DBD mutation: PPARg1 K132A/R137A, NR concentration 270 nM)
# In short: as §1
# [15] = tested on: PPARg homodimer (NR concentration 180 nM)
# In short: as §1
# [16] = tested on: PXR:RXRa (NR concentration 270 nM, RXRa partner concentration 90 nM)
# In short: as §1
# [17] = tested on: PXR homodimer (NR concentration 270 nM)
# In short: as §1
# [18] = tested on: RARa:RXR (NR concentration 270 nM, RXRa partner concentration 90 nM)
# In short: as §1
# [19] = tested on: RARa homodimer (NR concentration 270 nM)
# In short: as §1
# [20] = tested on: RARb:RXRa (NR concentration 270 nM, RXRa partner concentration 90 nM)
# In short: as §1
Sequence,PBM binding z-score [1],PBM binding z-score [2],PBM binding z-score [3],PBM binding z-score [4],PBM binding z-score [5],PBM binding z-score [6],PBM binding z-score [7],PBM binding z-score [8],PBM binding z-score [9],PBM binding z-score [10],PBM binding z-score [11],PBM binding z-score [12],PBM binding z-score [13],PBM binding z-score [14],PBM binding z-score [15],PBM binding z-score [16],PBM binding z-score [17],PBM binding z-score [18],PBM binding z-score [19],PBM binding z-score [20]
CCTTACGGGTCACTGACAGGTTATATCATTTGGA,5.35,4.27,0.675,3.82,-0.0554,5.14,4.29,4.13,1.54,2.98,3.09,3.76,1.37,0.355,2.85,3.69,0.432,4.84,0.665,4.08
GCTGCTAGGTCAGGTTGGTAAGCTAACGGGTACG,1.13,0.523,-0.37,0.0783,-0.406,1.51,0.427,0.848,-0.218,0.338,2.81,2.17,-1.03,-1.39,0.662,-0.0241,-0.591,0.597,-0.659,3.09
CGAACTAGGTCATCCAGTACAGTGAATACATTGA,4.18,2.86,0.599,2.59,0.209,4.82,7.93,6.36,4.02,5.81,8.25,8.35,2.09,1.3,1.76,2.09,1.66,2.26,0.426,3.78
CATACAGGGTCAGCTATGCCAGAGTAGGGACGGC,4.14,2.68,-0.0915,1.98,0.359,4.21,3.53,2.58,0.968,1.77,0.895,2.38,0.429,0.135,0.969,2.18,-0.0786,3.05,0.191,4.03
CCTATTTGGTCAGGAGGTCACACACCGGATATGA,3.94,3.62,2.35,3.64,1.25,4.34,3.42,4.03,1.66,3.23,1.91,3.3,1.63,0.887,3.54,4.35,1.72,4.86,2.56,3.94
AGTCAAAGTTCAGGAAGAGGTAACGTAAAGCACG,3.92,3.76,0.911,2.07,0.602,3.54,4.98,4.92,1.98,3.88,0.106,2.18,0.684,0.616,2.21,2.84,0.943,3.04,0.831,4.45
CTACCAAGGTGAGCAAGGTCGTTGATTACTATTC,0.474,0.615,-0.2,0.949,-0.778,1.59,0.312,0.556,-0.319,-0.252,1.33,1.62,-0.318,-0.00619,0.031,1.79,0.655,1.44,-0.327,1.64
GCTTGTAGATCAAGGTTAACAAAGACTAAGCTAA,0.151,1.17,-0.222,0.96,-0.488,1.91,2.04,3.12,0.936,2.61,1.56,1.61,-0.0951,0.163,0.0842,0.565,0.265,1.07,-0.205,1.04
GCTAGCAGGCCATTTAGGTCACTCAATGACGGGC,0.265,-0.00867,-0.241,-0.158,-1.25,1.67,0.871,0.498,-0.134,0.454,1.71,2.41,-0.196,-1.01,-0.0591,0.564,0.12,0.658,-0.306,1.8
TGTCAAATTTCAAAGGTAACGTAAGTATCCACAC,0.556,0.784,-0.0184,0.869,0.492,0.954,0.712,1.41,1.62,1.41,-0.296,1.37,1,1.11,0.532,0.473,0.33,0.98,0.848,1.04
CGTCCAAGGTAAAGGTCAGTGAAAGAGACTCGAA,3.41,3.38,0.618,3.01,-0.119,4.54,5.24,6.05,3.76,5.72,1.42,3.27,-0.427,-0.748,1.81,3.05,0.298,3.83,1.38,4.61
ACAGACAGGTGATGAGGGTAACTCAGGCTATCAT,0.367,-0.0236,0.0191,0.0104,-0.517,0.465,0.8,-0.0214,0.142,-0.218,-0.0163,0.685,-0.934,0.0306,0.543,0.296,-0.131,0.591,-0.698,0.496
GCTTGTAGACCAAGGTTAAGAAAGACTAAGCTAA,-0.248,0.608,-0.357,0.335,-0.903,1.16,0.792,1.61,0.387,1.17,1.25,0.819,0.464,0.161,-0.164,0.252,-0.358,0.313,0.313,0.654
TCTTGTAGATCAAAGGTTTAGAAAGCCGAAGCCT,0.668,0.408,-0.116,0.454,-0.505,1.63,3.22,5.08,4.18,5.48,1.79,1.19,0.53,0.0845,0.307,0.16,-0.198,0.358,-0.0128,-0.0359
